Laboratory results from PubChem BioAssay.
Several values for one entry are separate records, joined by “and”; a condition that tells them apart may be missing. Equal values may be shown once. Results filed as inconclusive are left out. For some assays here: Measured potencies and affinities stand elsewhere. Activity calls are given as the source filed them.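 How the source made its calls, unless noted: active means at least 20% inhibition of 6-phosphogluconate dehydrogenase activity; inactive means the rest.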

What was measured:
[1] = compounds altering viability of human ES cells (AID 493140; call rule not given here;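 further: cells exposed to compounds for four days before counting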); conditions: human embryonic stem cell survival screen; stronger effect = higher value
[2] = P. berghei load reduction in hepatocytes – cell-based, HepG2, luciferase luminescence, HepG2 viability, primary screen (AID 624349; in the data active means parasite load remaining mostly below about 12%, no sharp cut-off; inactive means mostly above about 10%;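 further: 100% = mean of DMSO negative control wells on the same plate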); conditions: P. berghei liver stage in HepG2, luciferase luminescence, concentration not given here; parasite load remaining: stronger effect = lower value; viability: measured here: HepG2 viability without parasites
[3] = target: 6-phosphogluconate dehydrogenase, decarboxylating (Homo sapiens) (UniProt P52209); experiment: inhibition of human phosphogluconate dehydrogenase – biochemical, recombinant enzyme, NADPH absorbance, primary screen (AID 1159550); conditions: recombinant 6PGD, NADPH absorbance 341 nm; at 10 µM; stronger effect = higher value
Chain of 6-phosphogluconate dehydrogenase, decarboxylating (Homo sapiens) (P52209 whole entry, looked up): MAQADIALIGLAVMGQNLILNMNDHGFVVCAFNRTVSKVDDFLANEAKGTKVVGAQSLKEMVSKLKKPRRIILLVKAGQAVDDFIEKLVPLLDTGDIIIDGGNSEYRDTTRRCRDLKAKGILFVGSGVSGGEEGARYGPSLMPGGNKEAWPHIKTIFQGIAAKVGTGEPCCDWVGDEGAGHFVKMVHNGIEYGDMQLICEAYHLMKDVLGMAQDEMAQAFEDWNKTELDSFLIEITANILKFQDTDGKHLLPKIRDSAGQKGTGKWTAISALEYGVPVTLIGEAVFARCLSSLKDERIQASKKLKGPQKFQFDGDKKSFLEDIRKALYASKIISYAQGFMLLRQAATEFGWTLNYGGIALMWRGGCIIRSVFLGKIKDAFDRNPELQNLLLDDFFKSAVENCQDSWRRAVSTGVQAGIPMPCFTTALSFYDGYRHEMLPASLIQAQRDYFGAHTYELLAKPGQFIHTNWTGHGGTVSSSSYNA

[4] = target: NAD(+) hydrolase SARM1 (Homo sapiens) (UniProt Q6SZW1); experiment: blocking NAD cleavage by SARM1 SAM-TIR – cell lysate, NAD-Glo luminescence (AID 1508614;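 active means compound whose remaining NAD level is above about 45 nM, limit read from the data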); conditions: SAM-TIR HEK293T lysate NADase, at 1 µM, stronger effect = higher value
Chain of NAD(+) hydrolase SARM1 (Homo sapiens) (Q6SZW1 whole entry, looked up, the tested form may be a part): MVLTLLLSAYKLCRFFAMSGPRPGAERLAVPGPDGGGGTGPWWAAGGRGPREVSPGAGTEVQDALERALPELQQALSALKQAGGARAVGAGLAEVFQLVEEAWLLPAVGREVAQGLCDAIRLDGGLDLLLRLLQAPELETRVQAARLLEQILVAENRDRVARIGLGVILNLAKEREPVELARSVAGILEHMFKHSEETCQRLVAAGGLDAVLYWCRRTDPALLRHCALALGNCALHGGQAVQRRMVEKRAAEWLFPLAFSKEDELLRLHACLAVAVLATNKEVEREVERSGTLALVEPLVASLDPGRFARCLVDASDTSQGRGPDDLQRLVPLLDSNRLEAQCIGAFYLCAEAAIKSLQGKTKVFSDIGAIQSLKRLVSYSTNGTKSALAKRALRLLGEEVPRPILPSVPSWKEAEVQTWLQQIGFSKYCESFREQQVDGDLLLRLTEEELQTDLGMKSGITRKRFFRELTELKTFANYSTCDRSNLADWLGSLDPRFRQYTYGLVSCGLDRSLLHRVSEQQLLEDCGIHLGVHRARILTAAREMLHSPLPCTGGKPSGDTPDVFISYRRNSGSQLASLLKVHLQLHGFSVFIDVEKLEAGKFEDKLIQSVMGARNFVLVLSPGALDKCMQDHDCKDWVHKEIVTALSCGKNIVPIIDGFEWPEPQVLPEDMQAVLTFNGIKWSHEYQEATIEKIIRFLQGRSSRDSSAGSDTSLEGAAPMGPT

[5] = target: Mitogen-activated protein kinase 7 (Homo sapiens) (UniProt Q13164); experiment: Gal4-ERK5 driven luciferase induction – cell-based, HTS, primary screen (AID 1508626;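 active means luciferase signal above three times the same-plate solvent-only control wells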;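 further: luciferase driven by Gal4-ERK5 fusion binding five Gal4 sites before minimal TATA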); conditions: HeLa Gal4-ERK5 transactivation, 18 h, at 5 µM, stronger effect = higher value
Chain of Mitogen-activated protein kinase 7 (Homo sapiens) (Q13164 whole entry, looked up, the tested form may be a part): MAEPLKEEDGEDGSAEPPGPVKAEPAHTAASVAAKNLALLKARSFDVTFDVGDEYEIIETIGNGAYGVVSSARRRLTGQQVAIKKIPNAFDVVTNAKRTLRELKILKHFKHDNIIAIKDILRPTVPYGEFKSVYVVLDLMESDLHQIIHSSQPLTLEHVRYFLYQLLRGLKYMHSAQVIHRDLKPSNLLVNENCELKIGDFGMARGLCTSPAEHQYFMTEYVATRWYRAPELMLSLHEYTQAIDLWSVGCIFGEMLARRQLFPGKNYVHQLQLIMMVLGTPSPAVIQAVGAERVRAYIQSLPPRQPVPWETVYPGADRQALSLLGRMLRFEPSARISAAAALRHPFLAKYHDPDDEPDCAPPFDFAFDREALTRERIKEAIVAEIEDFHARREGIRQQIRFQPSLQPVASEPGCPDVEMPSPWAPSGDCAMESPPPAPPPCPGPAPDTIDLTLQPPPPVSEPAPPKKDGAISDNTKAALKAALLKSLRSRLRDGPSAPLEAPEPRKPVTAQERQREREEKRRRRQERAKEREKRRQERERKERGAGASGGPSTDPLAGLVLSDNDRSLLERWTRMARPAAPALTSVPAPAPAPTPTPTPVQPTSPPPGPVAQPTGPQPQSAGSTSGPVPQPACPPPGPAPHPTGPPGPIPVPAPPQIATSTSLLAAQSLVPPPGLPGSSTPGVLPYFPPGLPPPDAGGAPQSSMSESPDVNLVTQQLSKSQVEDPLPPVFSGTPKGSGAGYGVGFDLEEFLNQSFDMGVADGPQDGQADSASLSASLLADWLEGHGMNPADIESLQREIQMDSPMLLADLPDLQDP

[6] = viability loss with induced miR-34 in A549 – imaging, A549 dox-inducible miR-34, nuclei and caspase counts, primary screen (AID 1347080;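 active means compounds whose cell count with miR-34 switched on is under 0.7 times the count with it off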); conditions: A549 miR-34 inducible, Hoechst nuclei count, 48 h
[7] = target: ATP-dependent translocase ABCB1 (Homo sapiens) (UniProt P08183); experiment: P-glycoprotein substrate transport blockade – cell-based (AID 377; in the data active means fluorescence slope change above about 50%); conditions: MDR1-expressing cells, fluorescent substrate accumulation slope; stronger effect = higher value; concentration not given here
Chain of ATP-dependent translocase ABCB1 (Homo sapiens) (P08183 whole entry, looked up): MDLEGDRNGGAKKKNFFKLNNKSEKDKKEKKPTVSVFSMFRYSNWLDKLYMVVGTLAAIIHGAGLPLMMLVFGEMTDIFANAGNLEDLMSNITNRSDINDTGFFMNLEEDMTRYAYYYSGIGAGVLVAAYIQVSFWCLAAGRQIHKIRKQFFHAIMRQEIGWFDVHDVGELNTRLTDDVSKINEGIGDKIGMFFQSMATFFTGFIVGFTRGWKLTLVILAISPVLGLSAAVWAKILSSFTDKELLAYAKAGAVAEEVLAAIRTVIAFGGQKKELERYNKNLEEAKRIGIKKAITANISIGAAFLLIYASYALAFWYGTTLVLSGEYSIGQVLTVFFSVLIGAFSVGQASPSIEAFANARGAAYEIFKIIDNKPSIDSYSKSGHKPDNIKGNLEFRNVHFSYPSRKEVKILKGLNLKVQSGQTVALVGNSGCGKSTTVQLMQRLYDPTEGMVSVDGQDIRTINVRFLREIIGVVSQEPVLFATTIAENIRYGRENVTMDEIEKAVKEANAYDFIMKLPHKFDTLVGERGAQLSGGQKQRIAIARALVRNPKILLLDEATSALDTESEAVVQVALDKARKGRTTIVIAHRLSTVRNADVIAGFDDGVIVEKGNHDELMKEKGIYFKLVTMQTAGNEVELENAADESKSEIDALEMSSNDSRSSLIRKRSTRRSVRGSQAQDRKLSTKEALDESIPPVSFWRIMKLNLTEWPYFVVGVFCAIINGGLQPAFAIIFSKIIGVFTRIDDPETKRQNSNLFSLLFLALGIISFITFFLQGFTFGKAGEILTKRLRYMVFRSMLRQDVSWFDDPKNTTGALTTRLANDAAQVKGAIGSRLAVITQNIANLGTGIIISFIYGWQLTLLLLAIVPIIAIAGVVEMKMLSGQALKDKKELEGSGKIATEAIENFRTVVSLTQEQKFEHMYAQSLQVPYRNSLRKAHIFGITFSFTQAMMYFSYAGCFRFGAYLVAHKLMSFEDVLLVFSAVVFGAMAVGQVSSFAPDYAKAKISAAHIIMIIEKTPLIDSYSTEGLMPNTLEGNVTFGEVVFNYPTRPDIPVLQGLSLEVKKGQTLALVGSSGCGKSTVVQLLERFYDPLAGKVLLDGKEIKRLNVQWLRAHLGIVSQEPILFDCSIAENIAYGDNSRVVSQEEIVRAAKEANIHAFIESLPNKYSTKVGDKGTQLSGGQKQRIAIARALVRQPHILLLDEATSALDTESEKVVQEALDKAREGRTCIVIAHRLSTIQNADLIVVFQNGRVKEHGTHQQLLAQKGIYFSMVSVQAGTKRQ

[8] = blockers of polyQ-driven CASP3 activation – cell-based (AID 1583); conditions: polyglutamine-induced caspase-3 activation, cell assay; stronger effect = higher value;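 tested at 10 µM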
[9] = yeast 75Q aggregation reduction – 75Q-TubU reporter (AID 1593); conditions: Yeast 75Q polyglutamine aggregation reporter
[10] = blockers of cytochrome c efflux from mitochondria – biochemical, purified mitochondria (AID 1603); conditions: stronger effect = lower value;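 further: mouse liver mitochondria challenged with calcium chloride; signal normalized to the plate average as 100%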
[11] = polyglutamine aggregate formation blockers (AID 1604); conditions: polyglutamine-induced protein aggregation inhibition assay; stronger effect = higher value; tested at 2.5 µM
[12] = glutamate transport activators, MN-1 cells, MN-1 cell line (AID 1612); conditions: MN-1 motor neuron cells, stronger effect = higher value;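 further: tested at 1 µM final; 0% = mean of DMSO vehicle wells on each plate; positive means more glutamate uptake than control and negative means less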
[13] = GFP-Q80 aggregate reduction, neuronal-like cells, cell-based, NGF-treated PC12, GFPQ80 (AID 1614); conditions: PC12 NGF-treated GFP-polyQ80 inclusion reduction;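 further: lower means fewer inclusions and 0 means no inclusions at all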
[14] = 75Q-TubH aggregate inhibition, S. cerevisiae, yeast (AID 1616); conditions: S. cerevisiae 75Q-TubH polyglutamine aggregation suppression; stronger effect = higher value
[15] = compounds altering circadian rhythm period length – cell-based, LOPAC library, luminescence reporter (AID 2774; call rule not given here;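 further: values are relative to mean of DMSO wells on each plate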); conditions: circadian reporter cells, at 7 µM, actives lie on both sides
[16] = galactose survival enhancers in mitochondrial complex I cybrids – cell-based, galactose medium, ATP luminescence, primary screen (AID 1645843;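 active means z-score of at least 1.8 in each of two replicates, scored against plate mean and spread of sample wells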;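 further: positive z means more ATP and so rescue of galactose-driven cybrid death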); conditions: complex I mutant cybrid cells, 72 h, stronger effect = higher value
[17] = MELAS cybrid and Rieske KO viability enhancers – cell-based, MELAS cybrids, Rieske KO mouse fibroblasts, CellTiter-Glo, primary screen (AID 1508586;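 active means mean z-score across replicates of 1.96 or higher in either the MELAS or the Rieske mutant cell line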;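 further: z relative to plate mean and SD of compound and empty wells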); conditions: low glucose
[18] = restoration of touch response, mutant HTT neurons – whole organism, C. elegans mechanosensory neurons, N-terminal huntingtin (AID 1599); conditions: C. elegans polyQ-huntingtin mechanosensory neurons, stronger effect = higher value
[19] = stronger effect = lower value, cell number ratio, induced over uninduced
[20] = measured here: relative caspase fold change +Dox/-Dox
[21] = measured here: total cells with miR-34 induction, stronger effect = lower value
[22] = measured here: total cells without miR-34 induction

## CC(=O)OCC(=O)[C@@]1(O)CC[C@H]2[C@@H]3CCC4=CC(=O)CC[C@]4(C)[C@@]3(F)[C@@H](O)C[C@@]21C
[1]
  survival: 16.7 (inactive)
[2]
  parasite load remaining: 136% (inactive)
  viability: 91.3%
[3]
  inhibition: -10.7% (inactive)
[4]
  remaining NAD: 10 nM (inactive)
[5]
  luciferase signal: 84 AU (inactive)

## C=C1C[C@]23C[C@@]1(O)CC[C@H]2[C@@]12C=C[C@H](O)[C@@](C)(C(=O)O1)[C@H]2[C@@H]3C(=O)O
[1]
  survival: 1.25 (inactive)
[2]
  parasite load remaining: 101% (inactive)
  viability: 80.4%
[3]
  inhibition: -0.284% (inactive)
[6]; [19]
  fold change: 0.973 (inactive)
[6]; [20]
  fold change: 0.674
[6]; [21]
  cell count: 8110
[6]; [22]
  cell count: 8340
[5]
  luciferase signal: 40 AU (inactive)

## C[C@@H]1O[C@@H](O[C@H]2[C@H](Oc3cc(O)c4c(c3)O[C@H](c3ccc(O)cc3)CC4=O)O[C@H](CO)[C@@H](O)[C@@H]2O)[C@H](O)[C@H](O)[C@H]1O
[7]
  fluorescence slope change: 21.6% (inactive)
[8]
  inhibition: -1.5%
[9]
  score: 1.92
[10]
  cytochrome c release ratio: 1.05
[11]
  inhibition of aggregation: 82.5%
[12]
  glutamate uptake change: 6.96%
[13]
  inclusion score: 2
[14]
  aggregation suppression score: 1.02
[1]
  survival: 7.67 (inactive)
[2]
  parasite load remaining: 153% (inactive) and 66.6% (inactive)
  viability: 111% and 77.6%
[3]
  inhibition: 4.72% (inactive)
[6]; [19]
  fold change: 0.866 (inactive)
[6]; [20]
  fold change: 1.55
[6]; [21]
  cell count: 9380
[6]; [22]
  cell count: 10800
[5]
  luciferase signal: 60 AU (inactive)

## O=C(O)c1cc(O)c2c(c1)[C@H]([C@H]1c3cc(C(=O)O)cc(O)c3C(=O)c3c(O[C@@H]4O[C@H](CO)[C@@H](O)[C@H](O)[C@H]4O)cccc31)c1cccc(O[C@@H]3O[C@H](CO)[C@@H](O)[C@H](O)[C@H]3O)c1C2=O
[3]
  inhibition: 6.02% (inactive)
[4]
  remaining NAD: 11 nM (inactive)
[5]
  luciferase signal: 76 AU (inactive)

## CO/N=C(\C(=O)N[C@@H]1C(=O)N2C(C(=O)O)=C(CSc3nc(=O)c(O)nn3C)CSC12)c1csc(N)n1 (stereo partly drawn)
[15]
  period change: 0.08 h (inactive)
[3]
  inhibition: -13.8% (inactive)
[6]; [19]
  fold change: 1.02 (inactive)
[6]; [20]
  fold change: 1.74
[6]; [21]
  cell count: 10200
[6]; [22]
  cell count: 9980
[16]
  z-score: 0.175 (inactive)

## C[C@@H]1O[C@@H](OC[C@H]2O[C@@H](Oc3c(-c4ccc(OCCO)c(OCCO)c4)oc4cc(OCCO)cc(O)c4c3=O)[C@H](O)[C@@H](O)[C@@H]2O)[C@H](O)[C@H](O)[C@H]1O
[3]
  inhibition: -5.09% (inactive)
[4]
  remaining NAD: 10 nM (inactive)
[5]
  luciferase signal: 72 AU (inactive)

## CC(=O)OCC(=O)[C@@]12OC3(CCCC3)O[C@@H]1C[C@H]1[C@@H]3CCC4=CC(=O)C=C[C@]4(C)[C@@]3(F)[C@@H](O)C[C@@]12C
[3]
  inhibition: 2.31% (inactive)
[17]; MELAS cybrid survival, CellTiter-Glo 48 h, stronger effect = higher value
  z-score: 0.316 (inactive)
[17]; Rieske KO mouse fibroblast survival, CellTiter-Glo 72 h
  z-score: 0.335
[4]
  remaining NAD: 10 nM (inactive)
[5]
  luciferase signal: 44 AU (inactive)

## O=C(OC[C@H]1O[C@@H](OC(=O)c2cc(O)c(O)c(OC(=O)c3cc(O)c(O)c(O)c3)c2)[C@H](OC(=O)c2cc(O)c(O)c(OC(=O)c3cc(O)c(O)c(O)c3)c2)[C@@H](OC(=O)c2cc(O)c(O)c(OC(=O)c3cc(O)c(O)c(O)c3)c2)[C@@H]1OC(=O)c1cc(O)c(O)c(OC(=O)c2cc(O)c(O)c(O)c2)c1)c1cc(O)c(O)c(OC(=O)c2cc(O)c(O)c(O)c2)c1
[3]
  inhibition: 12.6% (inactive)
[4]
  remaining NAD: 10 nM (inactive)
[5]
  luciferase signal: 32 AU (inactive)

## CO[C@H]1C[C@H](O[C@@H]2/C(C)=C/C[C@@H]3C[C@@H](C[C@]4(CC[C@H](C)[C@@H](C5CCCCC5)O4)O3)OC(=O)[C@@H]3C=C(C)/C(=N/O)[C@H]4OC/C(=C\C=C\[C@@H]2C)[C@]43O)O[C@@H](C)[C@@H]1O
[3]
  inhibition: -18% (inactive)
[4]
  remaining NAD: 23 nM (inactive)
[5]
  luciferase signal: 36 AU (inactive)

## C[N+](C)(C)CCOP(=O)([O-])OP(=O)(O)OC[C@H]1O[C@@H](n2ccc(N)nc2=O)[C@H](O)[C@@H]1O
[3]
  inhibition: -4.56% (inactive)
[4]
  remaining NAD: 10 nM (inactive)
[5]
  luciferase signal: 76 AU (inactive)

## CC(C)C[C@@H]1NC(=O)[C@H](CCCN)NC(=O)[C@H](C(C)C)NC(=O)[C@H](Cc2ccc(O)cc2)N[C@@H](CCC(=O)O)C(=O)N[C@@H](CC(N)=O)C(=O)[C@@H](Cc2ccccc2)NC(=O)[C@H](Cc2ccccc2)NC(=O)[C@@H]2CCCN2C(=O)[C@@H](Cc2ccccc2)NC1=O
[3]
  inhibition: 2.66% (inactive)
[4]
  remaining NAD: 10 nM (inactive)

## CC1CCCC(C)N1NC(=O)c1ccc(Cl)c(S(N)(=O)=O)c1 (stereo not drawn)
[8]
  inhibition: 16.7%
[9]
  score: 1.67
[18]
  rescue above control: -10.1
[10]
  cytochrome c release ratio: 0.96
[11]
  inhibition of aggregation: 25.5%
[12]
  glutamate uptake change: -0.09%
[13]
  inclusion score: 2
[14]
  aggregation suppression score: 1.2
[1]
  survival: 5.92 (inactive)
[2]
  parasite load remaining: 92.4% (inactive) and 77.2% (inactive)
  viability: 76.8% and 96.5%
[3]
  inhibition: 6.91% (inactive)
[6]; [19]
  fold change: 0.9 (inactive)
[6]; [20]
  fold change: 4.97
[6]; [21]
  cell count: 7530
[6]; [22]
  cell count: 8360

## NC[C@@H]1O[C@H](O[C@H]2[C@@H](O)[C@H](O[C@@H]3[C@@H](O)[C@H](N)C[C@H](N)[C@H]3O[C@H]3O[C@H](CO)[C@@H](O)[C@H](O)[C@H]3N)O[C@@H]2CO)[C@H](N)[C@@H](O)[C@@H]1O
[3]
  inhibition: -8.11% (inactive)
[4]
  remaining NAD: 10 nM (inactive)
[5]
  luciferase signal: 80 AU (inactive)

## CC(C)=CCc1c2c(c(O)c3c(=O)c(O)c(-c4ccccc4)oc13)C=CC(C)(C)O2
[3]
  inhibition: -4.34% (inactive)
[5]
  luciferase signal: 64 AU (inactive)

## O=C(/C=C/c1ccc(O)c(O)c1)O[C@@H]1C[C@](O)(C(=O)O)C[C@@H](O)[C@H]1O
[7]
  fluorescence slope change: 18.7% (inactive)
[1]
  survival: 22.8 (inactive)
[2]
  parasite load remaining: 105% (inactive) and 63.3% (inactive)
  viability: 94.7% and 73.7%
[3]
  inhibition: -7.84% (inactive)
[6]; [19]
  fold change: 0.882 (inactive) and 0.998 (inactive)
[6]; [20]
  fold change: 1.35 and 0.827
[6]; [21]
  cell count: 9710 and 5820
[6]; [22]
  cell count: 11000 and 5830
[5]
  luciferase signal: 56 AU (inactive)

## CC(C)CCC[C@@H](C)[C@H]1CC[C@H]2[C@@H]3CC=C4C[C@@H](O)CC[C@]4(C)[C@H]3CC[C@]12C
[3]
  inhibition: 2.5% (inactive)
[4]
  remaining NAD: 10 nM (inactive)
[5]
  luciferase signal: 52 AU (inactive)

## NC[C@H]1O[C@H](O[C@H]2[C@H](O[C@@H]3O[C@H](CO)[C@@H](O)[C@H]3O)[C@@H](O)[C@H](N)C[C@@H]2N)[C@H](N)[C@@H](O)[C@@H]1O
[3]
  inhibition: -2.01% (inactive)
[4]
  remaining NAD: 10 nM (inactive)
[5]
  luciferase signal: 40 AU (inactive)
